Test results taken from PubChem BioAssay (NCATS).
Results filed as inconclusive are left out. Values without a mark were called inactive. Calls of active or inactive are those of the source. Calls come from the whole dose curve; as a rule, active = well fitted cell-killing curve with a large enough effect; inconclusive = small, poorly fitted or top-dose-only effect, or effect the other way; inactive = no such curve, though single readings can be large or run the other way. Peptide text beside a SMILES is read from it.

Experiment: qHTS assay to identify small molecule inhibitors of chordoma cells - UCH-1 (AID 1259355); note: nearly all actives have a fitted effect of over 55% in size
Settings: UCH-1 chordoma viability, CellTiter-Glo, 48 h, combination, with auranofin plus four topoisomerase inhibitors; series mostly up to 46.1 µM; activity, negative = inhibition: at the top concentration
Procedure, shortened: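 Screening used approved and investigational drugs in 15-point titration against 800 seeded cells per well. A fixed combination of auranofin with camptothecin, doxorubicin, rubitecan and topotecan followed compound addition, and growth was scored by CellTiter-Glo after 48hr.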
% is set by controls: 0 for no effect and ±100 for the full control effect; potency is the fitted concentration of half-maximal effect.

Row | Structure (SMILES) | activity, negative = inhibition | Potency
1 | CC(NNC(=O)c1ccccc1)c1ccccc1 (stereo unspecified) | -8.31% | 
2 | CC(C)(C)C(=O)OCOC(=O)[C@@H]1N2C(=O)[C@@H](N=CN3CCCCCC3)[C@H]2SC1(C)C | 12.2% [at 20.6 µM] | 
3 | CC(=O)N[C@@H](CC(=O)O)C(=O)N[C@@H](CCC(=O)O)C(=O)O (Ac-Asp-Glu-OH) | 2.19% | 
4 | CO/N=C(\C(=O)N[C@@H]1C(=O)N2C(C(=O)O)=C(CSc3cnns3)CS[C@H]12)c1csc(N)n1 | -12.1% | 
5 | C[C@@H]1[C@H](O)[C@@H](C)/C=C/C=C\C=C\C=C\C=C\C=C\C=C\[C@H](O[C@@H]2O[C@H](C)[C@@H](O)[C@H](N)[C@@H]2O)C[C@@H]2O[C@](O)(C[C@@H](O)C[C@@H](O)[C@H](O)CC[C@@H](O)C[C@@H](O)CC(=O)O[C@H]1C)C[C@H](O)[C@H]2C(=O)O (stereo in doubt) | -21.5% | 
6 | CCOC(=O)C1=CC2(CC)CCCN3CCc4c(n1c1ccccc41)C32 (stereo unspecified) | -21.2% | 
7 | CCCCC(=O)N(Cc1ccc(-c2ccccc2-c2nn[nH]n2)cc1)[C@@H](C(=O)O)C(C)C | -1.52% | 
8 | CC[N+](CC)(CC)CCC(O)(c1ccccc1)C1CCCCC1 (stereo unspecified) | -2.5% [at 20.6 µM] | 
9 | CCCCCC(CC)COC(=O)CC(C(=O)OCC(CC)CCCC)S(=O)(=O)O (stereo unspecified) | 7.45% | 
10 | CNc1cc(OC)c(C(=O)N[C@H]2CCN(Cc3ccccc3)[C@H]2C)cc1Cl | 2.84% | 
11 | CCCCC(=O)OCC(=O)[C@]1(O)Cc2c(O)c3c(c(O)c2[C@@H](O[C@H]2C[C@H](NC(=O)C(F)(F)F)[C@H](O)[C@H](C)O2)C1)C(=O)c1c(OC)cccc1C3=O |  | 6.31 µM (active)
12 | COC(=O)[C@H]1[C@H]2CC3c4[nH]c5ccccc5c4CCN3C[C@@H]2CC[C@@H]1O (stereo partly specified) | -17% | 
13 | Clc1cc(Cl)c(OCC#CI)cc1Cl | -15% | 
14 | Cc1c(C)c2c(c(C)c1O)CC[C@@](C)(CCC[C@@H](C)CCC[C@@H](C)CCCC(C)C)O2 | 4% | 
15 | O=S(=O)(O)c1cc(O)c2c(N=Nc3ccc(Nc4ccccc4)c4c(S(=O)(=O)O)cccc34)cc(S(=O)(=O)O)cc2c1 |  | 15.8 µM (active)
16 | CC1(C)S[C@@H]2[C@H](NC(=O)[C@@H](NC(=O)N3CCNC3=O)c3ccccc3)C(=O)N2[C@H]1C(=O)O | -17.8% [at 20.6 µM] | 

Row | Structure (SMILES) | activity, negative = inhibition | Potency
17 | CNC(C)[C@@H]1CC[C@@H](N)[C@@H](O[C@H]2[C@H](O)[C@@H](O[C@H]3OC[C@](C)(O)[C@H](NC)[C@H]3O)[C@H](N)C[C@@H]2N)O1 (stereo partly specified) | -24.3% [at 20.6 µM] | 
18 | C[C@]12C=CC(=O)N[C@@H]1CC[C@@H]1[C@@H]2CC[C@]2(C)[C@@H](C(=O)Nc3cc(C(F)(F)F)ccc3C(F)(F)F)CC[C@@H]12 | -19.8% | 
19 | CCC(=O)O[C@]1(C(=O)CCl)[C@@H](C)C[C@H]2[C@@H]3C[C@H](F)C4=CC(=O)C=C[C@]4(C)[C@@]3(F)[C@@H](O)C[C@@]21C | -44.1% | 
20 | CN1CCC(CN2c3ccccc3Sc3ccccc32)C1 (stereo unspecified) | -20.2% | 
21 | NC(=O)c1ncn(C2OC(CO)C(O)C2O)n1 (stereo unspecified) | 11.5% | 
22 | CCC1OC(=O)C[C@@H](O)[C@H](C)[C@@H](O[C@@H]2O[C@H](C)C[C@H](N(C)C)[C@H]2O)[C@@H](CC=O)C[C@@H](C)C(=O)/C=C/[C@]2(C)OC2C1C (stereo partly specified) | -13.7% | 
23 | Nc1ccn([C@H]2CS[C@@H](CO)O2)c(=O)n1 | -6.49% | 
24 | NC1C2CN(c3nc4c(cc3F)c(=O)c(C(=O)O)cn4-c3ccc(F)cc3F)CC12 (stereo unspecified) | -20.4% | 
25 | CCC(=O)O[C@@H]1CC(=O)O[C@H](C)C/C=C/C=C/[C@H](O)[C@H](C)C[C@H](CC=O)[C@H](O[C@@H]2O[C@H](C)[C@@H](O[C@H]3C[C@@](C)(O)[C@@H](OC(=O)CC)[C@H](C)O3)[C@H](N(C)C)[C@H]2O)[C@H]1OC | -14.4% [at 20.6 µM] | 
26 | CO[C@H]1C[C@H](O[C@H]2[C@H](C)[C@@H](O[C@@H]3O[C@H](C)C[C@H](N(C)C)[C@H]3OC(C)=O)[C@@H](C)C[C@]3(CO3)C(=O)[C@H](C)[C@@H](OC(C)=O)[C@@H](C)[C@@H](C)OC(=O)[C@@H]2C)O[C@@H](C)[C@@H]1OC(C)=O | -19% [at 20.6 µM] | 
27 | CN=C(NC#N)Nc1ccc(C2=NNC(=O)C[C@@H]2C)cc1 | -15.6% | 
28 | CCCC(=O)Nc1ncnc2c1ncn2C1OC2COP(=O)(O)OC2C1OC(=O)CCC (stereo unspecified) | -10.6% | 
29 | Oc1cc(O)c2c(c1)OC(c1ccc(O)c(O)c1)C(O)C2 (stereo unspecified) | -17.1% | 
30 | O=C(COc1ccc(Cl)cc1)OCCNC12CC3CC(CC(C3)C1)C2 | -5.77% | 
31 | Cc1cc(CC(C)CC(C)(C)C)n(O)c(=O)c1 (stereo unspecified) (tested in a mixture with another compound) | -9.36% | 
